Results from PubChem BioAssay (Tox21).
Records with an inconclusive call do not appear. The source made the active and inactive calls. Unless noted, calls follow the shape of the dose curve; as a rule, active = well fitted curve in the direction sought with a large enough effect in the repeat runs; inconclusive = weak or mixed curves; inactive = no such curve, though single readings can be large; an effect the other way counts as inactive or inconclusive.

Experiments:
[1] = qHTS assay to identify small molecule agonists of the hypoxia (HIF-1) signaling pathway - cell viability counter screen (AID 1224844; calls by dose curve; also: nearly all actives have a fitted effect of over 50% in size)
In short: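 ME-180 HRE-bla cells, 2,000/well, 0.5% dialyzed FBS; 5 hr settle, 17 hr compound at 37C/5% CO2; CCF4-AM reporter read first, then CellTiter-Glo luminescence after 30 min RT.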

[2] = qHTS assay to identify small molecule agonists of H2AX (AID 1224845; active = well fitted activation curve with a large enough effect in the signal ratio in the repeat runs, not every such curve was filed as active; the % refers to the signal ratio)
In short: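 Wild-type CHO-K1 cells, plated overnight, exposed 3hr at 37C to 15 concentrations (0.76% DMSO final). Lysed, then HTRF anti-pH2AX (S139) cryptate and anti-H2AX-d2 antibodies, 24 hr room temperature; 665/620 nm emission read.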

[3] = qHTS assay to identify small molecule agonists of the hypoxia (HIF-1) signaling pathway (AID 1224846; active = well fitted activation curve with a large enough effect in the signal ratio in the repeat runs, not every such curve was filed as active; the % refers to the signal ratio)
In short: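 Cell line: CellSensor HRE-bla ME-180; 2,000 cells/well; 0.5% dialyzed FBS; 5 h preincubation; DMSO compound pin transfer; 17 h, 37C, 5% CO2; CCF4-AM added; bla FRET signal scored for activation.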

[4] = qHTS assay to identify small molecule agonists of H2AX - cell viability counter screen (AID 1224847; calls by dose curve; also: top concentration of the series differs between compounds; nearly all actives have a fitted effect of over 30% in size)
In short: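 For this counter screen, overnight-attached CHO-K1 cells received test compounds (15 concentrations, 0.76% DMSO final); 3 hr later at 37C, CellTiter-Glo reagent was added and luminescence recorded after 30 min at room temperature.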

[5] = qHTS assay to identify small molecule agonists of the estrogen related receptor (ERR) signaling pathway from Tox21 library (AID 1224849; calls by dose curve; also: nearly all actives have a fitted effect of over 15% in size); settings: ERR reporter cell line, ONE-Glo luciferase, 18 h; at 92.4 µM (top of the series) unless noted
In short: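 ERR cells, 6 h pre-incubation 37 C/5% CO2; cpd in DMSO pinned; 18 h 37 C; ONE-Glo added, 30 min RT; luminescence read. Agonist mode, qHTS.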

[6] = qHTS RealTime-Glo MT Cell Viability Assay in HepG2 cells - 24 hour (AID 1224867); also: nearly all actives have a fitted effect of over 50% in size
In short: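 qHTS, HepG2, 600 cells/well, RealTime-Glo (NanoLuc + prosubstrate) added with cells; 5 h preincubation; DMSO compound addition; 37 C; luminescence at 0/8/16/24/32/40 h.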

[7] = qHTS RealTime-Glo MT Cell Viability Assay in HEK293 cells - 32 hour (AID 1224868); also: top concentration of the series differs between compounds; nearly all actives have a fitted effect of over 50% in size
In short: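 Assay medium contained NanoLuc luciferase plus cell-permeant prosubstrate, added with HEK293 cells at 600 cells/well. After 5 h at 37 C/5% CO2 compounds were added; plates stayed at 37 C for 40 h with serial luminescence reads.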

[8] = qHTS RealTime-Glo MT Cell Viability Assay in HepG2 cells - 40 hour (AID 1224870); also: nearly all actives have a fitted effect of over 50% in size
In short: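 HepG2 cells (600/well) mixed with RealTime-Glo MT reagent, settled 5 h at 37 C/5% CO2 before compound addition. Nonlytic NanoLuc luminescence from viable-cell prosubstrate reduction read repeatedly during 40 h treatment at 37 C.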

[9] = A CellTox Green Cytotoxicity Assay to monitor cytotoxicity in HEK293 cells - 0 hour (AID 1224869); also: nearly all actives have a fitted effect of over 50% in size
In short: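 Nonlytic real-time cytotoxicity: HEK293 + CellTox Green reagent plated, 5 h preincubation, pintool compound addition (23 nL in DMSO), 37 C for 40 h, fluorescence measured at successive time points.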

[10] = qHTS assay to identify small molecule antagonists of the estrogen related receptor (ERR) signaling pathway from Tox21 library (AID 1224848); also: nearly all actives have a fitted effect of over 50% in size
In short: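 ERR reporter cell line (from NTP) seeded 2,000 cells/well, rested 6 h at 37 C/5% CO2, then pin-dosed with compounds in DMSO. After 18 h at 37 C, ONE-Glo added; luminescence read after 30 min at room temperature.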
% is scaled to controls: 0 for no effect and ±100 for the full control effect.

C=C[Si](OC(=C)C)(OC(=C)C)OC(=C)C
inactive: Potency [1] | outcome [2] | outcome [3] | Potency [4] | activity change, positive = activation [5] -0.275% | Potency [6] | Potency [7] | Potency [8]

CCC(C)C1CCCCC1=O (stereo not given)
inactive: Potency [1] | outcome [2] | outcome [3] | activity change, positive = activation [5] 3.66% | Potency [6] | Potency [7] | Potency [9]

CC(C)(O)C(=O)c1ccccc1
inactive: Potency [1] | outcome [2] | outcome [3] | Potency [10] | activity change, positive = activation [5] 0.982% | Potency [6] | Potency [8]

OC(CCN1CCCCC1)(c1ccccc1)C1CC2C=CC1C2 (stereo not given)
inactive: Potency [1] | outcome [2] | outcome [3] | Potency [4] | Potency [6] | Potency [7] | Potency [9] | Potency [8]

CCCCC/C=C\CCC=O
inactive: Potency [1] | outcome [2] | outcome [3] | Potency [4] | Potency [6] | Potency [7] | Potency [9] | Potency [8]

C[C@H]1C[C@@H](O)CC(C)(C)C1
inactive: Potency [1] | outcome [2] | outcome [3] | Potency [10] | activity change, positive = activation [5] 0.742% | Potency [6] | Potency [7]

CCOC(=O)CC(C)=O
inactive: Potency [1] | outcome [2] | outcome [3] | Potency [4] | Potency [6] | Potency [7] | Potency [9] | Potency [8]

O=C1CCCC(=O)C1
inactive: Potency [1] | outcome [2] | outcome [3] | Potency [10] | activity change, positive = activation [5] -12.9% | Potency [6] | Potency [7] | Potency [9] | Potency [8]

CC(=O)OCC(CCn1cnc2cnc(N)nc21)COC(C)=O
inactive: Potency [1] | outcome [2] | outcome [3] | Potency [4] | Potency [6] | Potency [7] | Potency [9] | Potency [8]

Cc1cccn2c(=O)c(-c3nnn[nH]3)cnc12
inactive: activity change, negative = cytotoxicity [1] -2.16% [at 15.8 µM] | outcome [2] | activation [3] -0.179% [at 15.8 µM] | Potency [4] | activity change, positive = activation [5] 4.72% [at 19 µM] | activity change, negative = cytotoxicity [6] -2.42% [at 15.8 µM] | activity change, negative = cytotoxic [7] -0.452% [at 15.8 µM] | activity change, negative = cytotoxic [8] 2.03% [at 15.8 µM]

CCO/C([O-])=N/c1c[n+](N2CCOCC2)no1
inactive: Potency [1] | outcome [2] | Potency [4] | Potency [10] | activity change, positive = activation [5] 0.723% [at 42.5 µM] | Potency [6] | Potency [9] | Potency [8]

CCc1nccnc1CC
inactive: activity change, negative = cytotoxicity [1] 5.25% [at 15.8 µM] | outcome [2] | Potency [4] | activity, negative = inhibition [10] 3.93% [at 19 µM] | activity change, positive = activation [5] 2.61% [at 19 µM] | activity change, negative = cytotoxicity [6] -0.21% [at 15.8 µM] | activity change, negative = cytotoxic [7] 3.89% [at 15.8 µM] | activity change, negative = cytotoxic [8] -2.15% [at 15.8 µM]

NC(=O)Nc1ccccc1
inactive: Potency [1] | outcome [2] | outcome [3] | activity change, positive = activation [5] 8.88% | Potency [6] | Potency [7] | Potency [9] | Potency [8]

N[C@@H](C(=O)N[C@@H]1C(=O)N2C(C(=O)O)=C(Cl)CS[C@H]12)c1ccccc1
inactive: activity change, negative = cytotoxicity [1] 1.81% [at 6.97 µM] | activation (H2AX phosphorylation) [2] 0.237% [at 14 µM] | activity change, negative = cytotoxicity [4] -0.534% [at 14 µM] | activity, negative = inhibition [10] 7.8% [at 8.39 µM] | activity change, positive = activation [5] 4.35% [at 8.39 µM] | activity change, negative = cytotoxicity [6] 0.732% [at 6.97 µM] | activity change, negative = cytotoxic [7] 8.14% [at 6.97 µM] | cytotoxicity [9] 2.09% [at 6.97 µM]

NS(=O)(=O)c1cc(C(=O)O)cc(N2CCCC2)c1Oc1ccccc1
inactive: Potency [1] | outcome [2] | Potency [4] | Potency [10] | activity change, positive = activation [5] 0.186% [at 42.5 µM] | Potency [6] | Potency [7] | Potency [9] | Potency [8]

Cc1sccc1Br
inactive: Potency [1] | outcome [2] | Potency [4] | Potency [10] | activity change, positive = activation [5] -1.02% [at 42.5 µM] | Potency [6] | Potency [7] | Potency [8]

Cc1ccc(Cl)cc1Cl
inactive: Potency [1] | outcome [2] | outcome [3] | activity change, positive = activation [5] -0.115% | Potency [6] | Potency [7] | Potency [9] | Potency [8]

CC(C)(C)c1nnc(NS(=O)(=O)c2ccccc2)s1
inactive: Potency [1] | outcome [2] | outcome [3] | activity change, positive = activation [5] -14.8% [at 42.5 µM] | Potency [6] | Potency [7] | Potency [9] | Potency [8]

CS(=O)(=O)O
inactive: Potency [1] | outcome [2] | Potency [4] | Potency [10] | activity change, positive = activation [5] 3.34% | Potency [6] | Potency [7] | Potency [8]

CCCC(=O)O[C@]1(C(=O)CO)CC[C@H]2[C@@H]3CCC4=CC(=O)CC[C@]4(C)[C@H]3[C@@H](O)C[C@@]21C
inactive: Potency [1] | outcome [2] | Potency [4] | Potency [10] | activity change, positive = activation [5] -12.3% [at 42.5 µM] | Potency [6] | Potency [9]

CC(=O)c1ccccc1O
inactive: Potency [1] | outcome [2] | Potency [4] | Potency [10] | activity change, positive = activation [5] 0.43% | Potency [6] | Potency [9] | Potency [8]

CCCCNC(=O)NCCCC
inactive: Potency [1] | outcome [2] | Potency [4] | Potency [10] | activity change, positive = activation [5] 12.5% | Potency [6] | Potency [7] | Potency [9] | Potency [8]

CC(C[N+](C)(C)C)OC(N)=O (stereo not given)
inactive: Potency [1] | outcome [2] | Potency [4] | Potency [10] | activity change, positive = activation [5] 3.25% [at 42.5 µM] | Potency [6] | Potency [7] | Potency [9] | Potency [8]

CC1(C)CO[C@@H](CC(=O)O)CN1
inactive: Potency [1] | outcome [2] | Potency [4] | Potency [10] | activity change, positive = activation [5] 0.501% [at 42.5 µM] | Potency [6] | Potency [7] | Potency [9] | Potency [8]

CC(C)NC(=O)NC(C)C
inactive: Potency [1] | outcome [2] | outcome [3] | activity change, positive = activation [5] -2.14% | Potency [6] | Potency [7] | Potency [9] | Potency [8]

CC(C)c1cc2c(cc1S(=O)(=O)O)[C@@]1(C)CCC[C@@](C)(C(=O)O)[C@@H]1CC2
inactive: Potency [1] | outcome [2] | Potency [4] | Potency [10] | activity change, positive = activation [5] 5.5% [at 42.5 µM] | Potency [6] | Potency [7] | Potency [9] | Potency [8]
